Screening data deposited in PubChem BioAssay by several laboratories.
The full list was thinned out, with hits kept by preference.
D1 allo mod = allosterically modulates the human D1 dopamine receptor. HEK293 D1, CRE-luciferase, dopamine EC30 potentiation; actives deviate in either direction. actives 5.9% (n = 58,000). AID 641. B-score at 10 µM. P21728;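 active = luminescence count or its row- and column-corrected plate score outside the 99.7% band of the plate's sample wells, on either side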
TNAP act DEA = human TNAP activation, intermediate phosphate acceptor. activation factor at 20 µM. purified TNAP, CDP-star luminescence, 100 mM DEA, 30 min; stronger effect = higher value; scale: 0 levamisole-inhibited, 1 vehicle-only enzyme. 64,000 tested, under 10 active. P05186. AID 813;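 active = activation factor of at least 2 at 20 µM, relative to controls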
FXIIa inh mix = factor XIIa (human) inhibition, mixture screen | P00748 | actives 0.2% (n = 62,000) | inhibition, % at 5 µM | purified FXIIa, fluorogenic substrate, pooled mixtures | AID 684;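 note: 0% = enzyme without compound and 100% = no enzyme blank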
FXIa inh mix = inhibitors of human coagulation factor XIa, pooled mixtures. actives 0.19% (n = 62,000). P03951. purified FXIa, fluorogenic substrate. inhibition, % at 5 µM;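 note: each value is inhibition by a whole ten-compound pool holding the compound; 0% = enzyme with no mixture and 100% = wells lacking enzyme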
HePTP inh = inhibitors of human HePTP phosphatase. P35236. recombinant HePTP phosphatase activity, OD absorbance. inhibition, % at 20 µM. actives 0.64% (n = 110,000). AID 521; in the data active = inhibition above about 50%;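 note: plate controls were vehicle for no effect and reference inhibitor for full effect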
Target sequence (P35236 whole entry, looked up): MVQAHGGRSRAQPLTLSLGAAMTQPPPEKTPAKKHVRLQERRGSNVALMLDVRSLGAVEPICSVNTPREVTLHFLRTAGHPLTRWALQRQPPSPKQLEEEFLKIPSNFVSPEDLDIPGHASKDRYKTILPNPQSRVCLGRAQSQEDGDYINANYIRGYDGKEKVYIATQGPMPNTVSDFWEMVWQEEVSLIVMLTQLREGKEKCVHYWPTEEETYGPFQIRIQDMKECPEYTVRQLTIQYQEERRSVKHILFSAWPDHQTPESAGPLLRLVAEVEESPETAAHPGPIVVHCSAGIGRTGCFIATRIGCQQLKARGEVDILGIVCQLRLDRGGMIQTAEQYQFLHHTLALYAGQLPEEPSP
Candida biofilm = kills Candida albicans biofilms. actives 0.14% (n = 85,000). inhibition, % at 6 µM. AID 834. C. albicans biofilm + clotrimazole, Alamar Blue;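 active = inhibition above 20%; inactive = inhibition below 20%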;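 note: preformed 24 hr biofilms exposed to compound for 48 hr; 0% = biofilm without compound and 100% = blank killed by clotrimazole plus chlorhexidine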
An asterisk follows results filed as active; x = no result shown; ! = not confirmed by another sample. Cut-off read from the data, not from the text of the source, unless noted: active = inhibition above about 20% (passing the limit was not always enough); inactive = the rest.

SMILES | D1 allo mod | TNAP act DEA | FXIIa inh mix | FXIa inh mix | HePTP inh | Candida biofilm
c1ccc(-c2nnc(-c3ccccn3)nn2)nc1 | -5.5* | 1.1 | 1 | 3 | 1 | 10
COc1cc(C2CC(=O)Nc3ccccc3S2)cc(OC)c1OC (stereo unspecified) | -1.8 | x | x | x | x | x
CCOc1ccc2nc(NC(=O)Nc3cccs3)sc2c1 | -3.8* | 0.9 | -2 | 1 | 0 | -2
COc1ccccc1-c1nc(-c2ccccn2)no1 | -7.4* | 0.9 | 6 | -2 | 4 | 12
COc1ccc(CN(Cc2nc3ccccc3c(=O)[nH]2)C(=O)C(C)(C)C)cc1 | -4.9* | 0.9 | -19 | 8 | 6 | 6
COc1ccc(-c2nnc(CSc3nc4ccccc4c(=O)n3CC3CCCO3)o2)cc1OC (stereo unspecified) | 11* | 1 | 12 | -2 | -11 | 5
CCn1cc(C(=O)NCC(=O)OC)c2cc(OC)c(OC)cc2c1=O | -0.009 | 0.9 | -1 | 15 | 10 | 7
CC(=O)c1cccc(NC(=O)c2cccc(C)c2)c1 | x | x | x | x | -4 | x
Cc1ccc(-c2cc(C(=O)N3CCN(c4cccc(Cl)c4)CC3)c3ccccc3n2)c(C)c1 | x | x | x | x | -6 | x
COc1ccc(C(=O)CSc2nnnn2Cc2ccccc2)cc1 | 0.92 | 0.9 | 1 | 15 | 4 | 4
N#Cc1c(NC(=O)CSc2ncccn2)oc(-c2ccccc2)c1-c1ccccc1 | x | x | x | x | x | 4
O=C(c1ccc2c(c1)OCO2)N1CCN(c2ccc(Cl)cc2)CC1 | -0.69 | 0.9 | -19 | 2 | 102*! | -1
CCC(Sc1nc2n[nH]c(C)c2c(=N)n1-c1ccc(C)c(Cl)c1)C(=O)N1CCOCC1 (stereo unspecified) | 0.73 | x | x | x | x | 6
CCOc1ccc(-c2cc(C)n3nc(C(=O)Nc4ccc(C(C)=O)cc4)cc3n2)cc1 | x | x | x | x | 94* | x
COc1ccc(-c2nnn(CC(=O)N(Cc3cccs3)C(C)C(=O)NC3CCCC3)n2)cc1OC (stereo unspecified) | 4* | 1 | 4 | 1 | 3 | 5
S=C(S)N(CCN(Cc1cccs1)C(=S)S)Cc1cccs1 | x | x | x | x | 67* | x
CCn1c(SC)nnc1-c1sc2cc(Cl)ccc2c1Cl | -0.49 | 1 | 42* | 18 | 8 | -1
COc1ccc(S(=O)(=O)N(CC(=O)N=Nc2c(O)[nH]c3ccccc23)c2cc(C)cc(C)c2)cc1OC | x | x | x | x | -3 | x
COc1ccc(OCCOCCN2CCOCC2)cc1 | x | x | x | x | x | 3
COc1ccc(C2/C(=C(\O)c3ccccc3)C(=O)C(=O)N2CCCC(=O)O)c(OC)c1 (stereo unspecified) | x | x | x | x | 6 | x
COC(=O)C1=C(C)N(C)C(C)=C(C(=O)OC)C1c1ccsc1 | -2 | 1 | 5 | 10 | 105*! | 4
CCOc1ccccc1NC(=O)c1c(Cl)ccc(Cl)c1OC | x | x | x | x | 4 | x
CCOC(=O)N1CCN(C(=O)c2ccc3c(=O)n(Cc4ccc(OC)cc4)c(=S)[nH]c3c2)CC1 | -0.038 | 0.8 | -18 | -2 | 10 | -6
CCCOC(=O)c1c(NC(=O)C2C3CCC(C3)C2C(=O)O)sc2c1CCC(C)C2 (stereo unspecified) | x | x | x | x | 0 | x
COc1ccc(N=c2oc3c(OC)cccc3cc2C(=O)NCc2ccco2)cc1OC | -3.9* | 0.9 | 7 | 7 | 11 | 7
SMILES | D1 allo mod | TNAP act DEA | FXIIa inh mix | FXIa inh mix | HePTP inh | Candida biofilm
CN(C1=NC(=O)C(CC(=O)Nc2ccc(Br)cc2)S1)c1ccc(O)cc1 (stereo unspecified) | -3.8* | 0.9 | 17 | 11 | 5 | 5
N#Cc1nc(-c2ccccc2F)oc1NCCc1ccccc1 | x | x | x | x | x | -6
COC(=O)Cn1cnc2c(C#N)c3n(c2c1=O)CCCCC3 | -0.47 | 0.9 | -2 | -4 | -4 | 4
CN(C)C=NCCn1c(N2CCOCC2)nc2c1c(=O)n(C)c(=O)n2C | -3.8* | 0.9 | 5 | 11 | 5 | 8
Cc1ccc(-n2c(SCC(N)=O)nc3c([nH]c4ccccc43)c2=O)cc1 | -4.1* | 0.9 | 8 | 6 | 1 | 4
O=S(=O)(c1ccccc1)c1nc(-c2ccco2)oc1NCc1cccnc1 | 4.9* | 0.9 | 2 | 8 | 1 | 1
CCCCn1c(SCC(N)=O)nnc1-c1ccco1 | 1.5 | 0.9 | -17 | 4 | -5 | -5
COc1ccc(C(=O)/C=C\Nc2ccc(Cl)cn2)cc1 | x | x | x | x | -8 | x
CC(C)C1=NN2C(=N)/C(=C/c3ccc(-c4ccc([N+](=O)[O-])cc4)o3)C(=O)N=C2S1 | x | x | x | x | 79* | x
O=S(=O)(c1ccccc1)c1nc(-c2ccccc2)oc1NCc1cccnc1 | 2 | 0.8 | 12 | 2 | 11 | -1
CC1=C(C#N)c2nc(N)c(C#N)c(C)c2/C1=C/c1ccc(-c2ccc(C(=O)O)c(Cl)c2)o1 | x | x | x | x | 102* | x
COc1cc2c(C(=O)N3CCN(C4CCCCC4)CC3)cn(CC(C)C)c(=O)c2cc1OC | -5.7* | 1 | 9 | 25 | 12 | 8
Cn1c(C(=O)NCCN2CCN(c3ccccc3F)CC2)cc2c(=O)n(C)c3ccccc3c21 | -3.7* | 0.8 | 8 | 10 | 13 | 17
Nc1cc(N)nc(SCCOc2ccccc2F)n1 | -0.063 | 1 | 2 | 77* | 3 | 9
COc1cc(NC(=O)CN2CC(c3ccccc3)CC2=O)cc(OC)c1 (stereo unspecified) | x | 1 | 8 | 0 | -5 | 20*
CCn1nc(C(=O)OCC(=O)c2c[nH]c3ccccc23)c2ccccc2c1=O | -3.2* | 0.9 | -2 | 0 | 1 | 10
COc1cc(C(=O)OCn2nnc3ccccc3c2=O)cc(OC)c1OC | 1 | 1 | 2 | 2 | 8 | 7
COc1ccc2c(c1)-c1c(sn(-c3ccc(C)c(C)c3)c1=S)C(C)(C)N2 | x | x | x | x | -3 | x
Cc1ccc2oc(-c3ccc(NC(=O)c4ccc(-c5ccc(Cl)cc5)o4)cc3O)nc2c1 | x | x | x | x | 94* | x
COc1cccc(C(c2nnnn2Cc2ccccc2)N2CCN(C3CCCC3)CC2)c1OC (stereo unspecified) | -3.5* | 0.9 | 2 | 6 | 6 | 9
CCOC(=O)c1ccc(-c2ccc(/C=C3\Sc4ccccc4C3=O)o2)cc1 | x | x | x | x | -24 | x
O=C1c2ccccc2C(=O)N1CN1CCC(Cc2ccccc2)CC1 | x | x | x | x | 6 | x
CC(=O)N1CCN(c2ccc(NC(=O)c3ccc4c(c3)OCCO4)cc2)CC1 | -0.4 | 0.9 | 13 | 7 | -3 | 6
Cc1c(C(=O)OCCOc2ccccc2)[nH]c2c1C(=O)CCC2 | -3.8* | 0.9 | 1 | 9 | -10 | 6
C=CCn1c(SCc2ccc(F)cc2)nc2c1c(=O)[nH]c(=O)n2C | 3.2 | 0.8 | 5 | 8 | 4 | 0
SMILES | D1 allo mod | TNAP act DEA | FXIIa inh mix | FXIa inh mix | HePTP inh | Candida biofilm
CC(=O)Nc1ccc(S(=O)(=O)Nc2ccc(F)cc2F)cc1 | x | x | x | x | -7 | x
CCc1ccc(C(=O)Nc2nnn(CC)n2)cc1 | -4.5* | 1 | 6 | 3 | -7 | 0
CC(=O)Nc1ccc(NS(=O)(=O)c2ccc(C(C)(C)C)cc2)cc1 | x | x | x | x | 96* | x
COc1cc(/C=N/NC(=O)CC(=O)NC(C)C)cc(OC)c1OC | x | x | x | x | -4 | x
Cc1ccc(C(=O)NC(=S)NCCCN2CCOCC2)cc1 | x | x | x | x | 103* | x
c1ccc(OCCSc2nnc3sc4ccccc4n23)cc1 | -6* | 0.9 | -3 | 2 | 10 | 5
COC(=O)C1=C(C)N(C)C(=O)/C1=C\c1ccccc1Cl | x | x | x | x | -1 | x
COC(=O)Cn1cnc(=O)c(C#N)c1/C=C/N(C)C | -4.7* | 0.9 | -7 | 3 | 10 | x
